# Source: PubChem (Broad Institute)
# Shown is part of a subset that was picked to be rich in hits.
# Vaccinia inh: blocks a specific stage of Vaccinia orthopoxvirus infection, primary screen, cell-based, single point. activity change (mCherry), % (no concentration beside the values). hit rate 0.01% among 89,000. Vaccinia-infected cells, mCherry/Venus stage reporter fluorescence; stronger effect = lower value; in the data active = activity change below about -37%, passing the limit was not always enough; tested in A549 cells
# * marks the source's active call; other numbers are inactive results.
SMILES,Vaccinia inh
CN1CCN(C(=O)C[C@@H]2C=C[C@@H](NS(=O)(=O)c3cccc(F)c3)[C@H](CO)O2)CC1,6
O=C(C[C@@H]1CC[C@@H](NC(=O)C2CCC2)[C@@H](CO)O1)NCC1CC1,16
COc1ccc(S(=O)(=O)N(C)C[C@H]2Oc3c(NC(=O)NC(C)C)cccc3C(=O)N([C@H](C)CO)C[C@H]2C)cc1,13
CCCNC(=O)C[C@H]1CC[C@@H]2[C@H](COc3ccc(NC(=O)NCCC)cc3C(=O)N2C)O1,14
CC(C)NC(=O)Nc1ccc2c(c1)C(=O)N([C@H](C)CO)C[C@@H](C)[C@H](CN(C)S(C)(=O)=O)OCCCC[C@@H](C)O2,32
CCC(=O)N(C)C[C@H]1Oc2cc(-c3ccc(OC)cc3)ccc2S(=O)(=O)N([C@H](C)CO)C[C@@H]1C,-6
COCC(=O)Nc1ccc2c(c1)C(=O)N(C)C[C@H](OC)[C@@H](C)CN(Cc1ccccc1OC)[C@@H](C)CO2,13
COc1cccc(S(=O)(=O)N2C[C@@H]3N[C@H](C2)C3c2ccc(/C=C/c3ccccc3)cc2)c1 (stereo partly drawn),8
COC(=O)C(CC#Cc1ccc2c(c1)[C@]1(C(=O)N2)[C@H](C(=O)NC[C@H](O)c2ccccc2)[C@H]2C(=O)O[C@H](c3ccccc3)[C@H](c3ccccc3)N2[C@@H]1c1ccccc1OCCO)C(=O)OC,5
CCCNC(=O)N(C)C[C@H]1Oc2cc(C#CCC(C)C)ccc2S(=O)(=O)N([C@H](C)CO)C[C@H]1C,11
C[C@@H]1CN([C@H](C)CO)C(=O)c2cc(-c3cccc(F)c3)cnc2O[C@H]1CN(C)CC1CCOCC1,-6
C[C@H](CO)N1C[C@H](C)[C@@H](CN(C)S(C)(=O)=O)Oc2ncc(/C=C/c3ccccc3)cc2C1=O,13
O=C(C[C@@H]1C=C[C@H](NS(=O)(=O)c2ccc(F)cc2)[C@@H](CO)O1)N1CCN(c2ccccc2)CC1,5
CO[C@H]1CN(C)C(=O)c2ccc(NC(=O)C3CC3)cc2OC[C@H](C)N(C(=O)c2ccccc2)C[C@@H]1C,6
C[C@H]1CN([C@@H](C)CO)C(=O)c2cc(C3=CCCC3)cnc2O[C@H]1CN(C)Cc1ccc(F)cc1,-10
O=C(Nc1ccc2c(c1)[C@@H]1C[C@@H](CC(=O)N3CCc4ccccc4C3)O[C@@H](CO)[C@@H]1O2)Nc1ccccc1F,-93*
C[C@H](CO)N1C[C@H](C)[C@H](CN(C)S(C)(=O)=O)Oc2ccc(NC(=O)C3CCCCC3)cc2C1=O,-1
CCC(=O)Nc1ccc2c(c1)OC[C@@H](C)N(C(=O)Cc1ccccn1)C[C@@H](C)[C@@H](OC)CN(C)C2=O,-2
COc1ccc(NC(=O)N(C)C[C@@H]2Oc3ncc(C#C[C@@H](C)O)cc3C(=O)N([C@@H](C)CO)C[C@H]2C)cc1,19
O=C(C[C@H]1C[C@@H]2c3cc(NC(=O)C4CCOCC4)ccc3O[C@@H]2[C@H](CO)O1)NCc1ccccc1,24
COc1ccccc1-c1ccc2c(c1)[C@@H]1[C@@H](CCN1C(=O)C1CCCCC1)[C@@H](CO)N2,-86*
C[C@H]1CN([C@@H](C)CO)C(=O)c2cc(NC(=O)CCC(F)(F)F)ccc2O[C@@H]1CN(C)S(=O)(=O)c1cn(C)cn1,15
C[C@@H]1CN([C@@H](C)CO)S(=O)(=O)c2ccc(-c3cccc(F)c3)cc2O[C@@H]1CN(C)C(=O)C1CC1,-8
C[C@@H]1CCCCO[C@@H](CN(C)CC2CCCCC2)[C@H](C)CN([C@@H](C)CO)C(=O)c2cc(NC(=O)Nc3ccc4c(c3)OCO4)ccc2O1,31
CN(C)CC(=O)Nc1ccc2c(c1)[C@@H]1C[C@H](CC(=O)NCc3ccc(Cl)cc3)O[C@H](CO)[C@@H]1O2,-2
Cc1ccc(S(=O)(=O)Nc2ccc3c(c2)C(=O)N([C@@H](C)CO)C[C@H](C)[C@H](CN(C)S(=O)(=O)c2cccs2)OCCCC[C@@H](C)O3)cc1,11
